According to PubChem BioAssay AID2685 (National Center for Advancing Translational Sciences (NCATS), 2010):
The campaign covered roughly 320,000 compounds. About 2,100 (0.66%) were called active. About 53% were inconclusive and are not listed. Calls come from the whole dose curve; as a rule, active = well fitted inhibition curve with a large enough effect in the signal ratio, with a control signal flat (not every such curve was filed as active); inconclusive = small, poorly fitted or top-dose-only effect, or effect the other way, or a change in a side signal; inactive = flat fitted curve, though single readings scatter; the % refers to the signal ratio. Many of the other results were omitted from the sample, so actives are more common in it than they were.
Potency is the fitted concentration of half-maximal effect.

Experiment: qHTS Assay for Lipid Storage Modulators in Drosophila S3 Cells;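 for cell number change: cells counted by Cell Tracker Red CMTPX staining in the red channel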; for lipid storage change, negative = inhibition: % is set by controls: 0 for no effect and ±100 for the full control effect
Settings: BODIPY lipid droplet fluorescence, 18-24 h, cells fed with added oleic acid; cell number change: measured here: cell count max response; series mostly up to 46.1 µM; lipid storage change, negative = inhibition: at the top concentration
Text: NIH Molecular Libraries Probe Production Centers Network [MLPCN] NIH Chemical Genomics Center [NCGC] MLPCN Grant: 1 R03 MH085686-01 Assay Submitter (PI): Beller, Mathias; Max-Planck-Institut fur Biophysikalische Chemie NCGC Assay Overview: Storing lipids as a reservoir for energy or the anabolism of elementary metabolites is a common feature of probably all cells and is conserved from bacteria to humans. The universal cellular lipid storage organelle is the so-called lipid storage droplet (LD). Although ubiquitous, LDs share a simple structure composed of a hydrophobic core that harbors the storage lipids, which is shielded by a droplet-specific phospholipid monolayer to which proteins are attached. The current model of LD biogenesis involves an incorporation of the lipid core into the membrane leaflets of the endoplasmic reticulum (ER) followed by a subsequent budding-like maturation of a LD, which ultimately pinches off. Once released, LD volume can increase by localized lipogenesis or fusion of existing droplet. Storage lipids are re-mobilized enzymatically by lipase activity. Lipase regulation in the adipocyte is heavily studied and involves multiple components including catecholamine signaling, the LD-associated proteins Perilipin and comparative gene identification (CGI-58) and at least two lipases named hormone sensitive lipase (HSL) and adipocyte triglyceride lipase (ATGL). LD regulation outside of the adipocyte is poorly understood and only few components are known. However, there is an urgent need to learn more about ectopic fat depots as mislocalized storage of lipids, for example in the liver or muscle, is an eminent health problem associated with insulin resistance or the metabolic syndrome. We developed a laser-scanning cytometer assay to enable 1,536-well screening and combined the results of the small molecules screen with an RNAi database based on lipid storage.
Triacsin C (Sigma-Aldrich T-4540), an inhibitor of long-chain fatty acyl CoA synthetase that blocks synthesis of triglycerides, was used as a positive control for lipid under-storage. A total of 23 nL of compound solution of different concentrations were transferred to the assay plates using a Kalypsys pin tool equipped with a 1,536-pin array containing 10-nL slotted pins (FP1S10, 0.457-mm diameter, 50.8 mm long; V&P Scientific). One microliter of oleic acid (400 uM) was added, and the plate was lidded with stainless steel rubber gasket lined lids containing pinholes. […] Fluorescence was detected by excitation of the fluorophores with a 488-nm laser on an Acumen Explorer (TTP Lab Tech). The total intensity in channel 2 (500-530 nm) reflected lipid droplet accumulation. Cells were detected using channel 3 (575-640 nm) with 5-um width and 100-um depth filters. The ratio of the number of objects in PMT channel 2 over the number of objects in PMT channel 3 was also calculated. Percent activity was computed relative to an internal control (100% inhibited lipid droplet deposition due to the presence of 20 uM Triacsin C), which was added to 32 wells/plate.
For `Cc1nc2nc[nH]n2c(=O)c1CCOC(=O)c1ccccc1F`, the “lipid storage change, negative = inhibition” value was -6.55% (inactive) and the cell number change was -14.3%. With `COc1ccc(C)cc1NC(=O)C(=O)NCc1ccncc1` the “lipid storage change, negative = inhibition” value was 5.47% (inactive) and the cell number change was 1.5%. With `CCN(CC)c1nc(-c2ccc(C(=O)NN)cc2)nc(-c2ccc(C(=O)NN)cc2)n1` the “lipid storage change, negative = inhibition” value was 16.7% (inactive) and the cell number change was 26.3%. With `COc1ccccc1CN1CC(C(=O)NCc2cc(C(C)C)no2)CCC1=O` (configuration not stated) the “lipid storage change, negative = inhibition” value was -15.9% (inactive) and the cell number change was 1.05%. With `O=C(COc1ccccc1)Nc1ccc(N2CCN(C(=O)c3ccco3)CC2)cc1` the “lipid storage change, negative = inhibition” value was 1.13% (inactive) and the cell number change was 11.5%. For `CCCCn1c(SCC(=O)N2CCc3ccccc32)nnc1-c1ccncc1`, the “lipid storage change, negative = inhibition” value was -8.27% (inactive) and the cell number change was -7.69%. For `Cc1ccc(NC(=O)c2sc3nc(N4CCOCC4)c4c(c3c2N)CC(C)(C)OC4)cc1`, the “lipid storage change, negative = inhibition” value was 27.3% (inactive). For `O=C(Nc1ccccc1N1CCN(C(=O)c2ccccc2)CC1)c1cccc(Cl)c1`, the “lipid storage change, negative = inhibition” value was 0.483% (inactive) and the cell number change was -6.81%. With `Cc1cc2nc(SCC(=O)N(C)C)c3c(c2cc1C)CCCC3` the “lipid storage change, negative = inhibition” value was -6.18% (inactive) and the cell number change was -15.1%. For `O=C(OCCOCCN=C1NS(=O)(=O)c2ccccc21)c1ccncc1`, the “lipid storage change, negative = inhibition” value was -5.87% (inactive) and the cell number change was 0.489%. For `COc1ccc(CN2CCN(C)CC2)cc1OCc1ccccc1`, the Potency was 18.4 µM (active) and the cell number change was -3.92%. For `CC1CCCCN1C(=O)CSc1nnc2c(n1)[nH]c1ccc(F)cc12` (configuration not stated), the “outcome” value was “inactive” and the cell number change was 8.7%. With `COc1cc(C(=O)Nc2cccc(-c3nc4ccccc4o3)c2C)cc(OC)c1OC` the “lipid storage change, negative = inhibition” value was 8.65% (inactive) and the cell number change was -6.82%. For `COc1cccc(NC(=O)COc2ccc3c(c2)CCC3)c1`, the “outcome” value was “inactive”. In the case of `Cc1nc2ccccc2c(=O)n1/N=C/c1ccccc1O`, the “lipid storage change, negative = inhibition” value is reported as -4.47% (inactive) and the cell number change is reported as 14.5%. In the case of `COc1ccc(CC(=O)NCC2CCCN(Cc3ccccc3Cl)C2)cc1` (configuration not stated), the “lipid storage change, negative = inhibition” value is reported as 16.7% (inactive) and the cell number change is reported as -2.61%. With `Cc1cc(=O)oc2cc(OCC(=O)OCC(=O)Nc3ccc(C(N)=O)cc3)ccc12` the “lipid storage change, negative = inhibition” value was 17.8% (inactive) and the cell number change was 4.9%. For `O=c1c2ccccc2nnn1CCN1CCOCC1`, the “lipid storage change, negative = inhibition” value was -21.6% (inactive) and the cell number change was -18.2%. With `CCN1CCc2c(sc(NC(=O)c3ccc4ccccc4c3)c2C(N)=O)C1` the cell number change was -8.56% and the lipid storage change, negative = inhibition was -25.3% [at 0.369 µM] (inactive). For `OCC1(CCc2ccccc2)CCN(Cc2ccccc2Cl)CC1`, the “lipid storage change, negative = inhibition” value was 5.38% (inactive) and the cell number change was 4.39%. With `COc1ccc(-n2ncc3c(NCc4cccnc4)ncnc32)cc1` the “lipid storage change, negative = inhibition” value was -11.6% (inactive) and the cell number change was -6.4%. For `Cc1nc2sc3c(c2c(=O)o1)CCCC3`, the Potency was 29.1 µM (active) and the cell number change was 5.3%. For `O=C(Nc1ccccc1C(=O)NCCCN1CCOCC1)c1ccc(Cl)cc1`, the “lipid storage change, negative = inhibition” value was -5.38% (inactive) and the cell number change was 1.08%. In the case of `COCCCNC(=O)CS(=O)Cc1nc(-c2ccccc2C)oc1C` (configuration not stated), the “lipid storage change, negative = inhibition” value is reported as 5.85% (inactive) and the cell number change is reported as -1.92%. With `Cc1nc2c(sc3nc(N4CCOCC4)c4c(c32)CC(C)(C)OC4)c(-c2ccccc2)c1C(=O)O` the “lipid storage change, negative = inhibition” value was 2.47% (inactive) and the cell number change was 21%. With `Cc1cccc(NC(=O)Nc2ccccc2)n1` the “lipid storage change, negative = inhibition” value was -0.183% (inactive) and the cell number change was -19.9%. In the case of `N#C/C(=C\c1ccc(-c2ccccc2)cc1)c1nc(-c2ccco2)cs1`, the “lipid storage change, negative = inhibition” value is reported as -6.6% (inactive) and the cell number change is reported as 1.16%. With `CN(C)S(=O)(=O)c1ccc(N2CCCC2)c(C(=O)Nc2ccccc2OC(F)F)c1` the “lipid storage change, negative = inhibition” value was 9.18% (inactive) and the cell number change was 29.4%. In the case of `CC1(C)C(C=C(Cl)Cl)C1C(=O)N(Cc1ccccc1Cl)C1CCS(=O)(=O)C1` (configuration not stated), the “lipid storage change, negative = inhibition” value is reported as 14.8% (inactive) and the cell number change is reported as -19.9%. With `COc1ccc(C2N=C(c3ccccc3)NC(c3ccccc3)=N2)cc1` the “outcome” value was “inactive” and the cell number change was 1.5%. For `COc1ccc(NC(=O)CCNC(=O)c2ccc([N+](=O)[O-])cc2)cc1S(=O)(=O)N1CCOCC1`, the “lipid storage change, negative = inhibition” value was -6.84% (inactive) and the cell number change was -1.49%. For `O=C(Cc1ccccc1)NCC(=O)N/N=C/c1ccc([N+](=O)[O-])s1`, the Potency was 16.4 µM (active) and the cell number change was 17.1%. For `COc1cc(NC(=O)CCc2c(C)[nH]c(=O)c(C#N)c2C)cc(OC)c1`, the Potency was 0.058 µM (active) and the cell number change was -2.94%. In the case of `Cc1ccc2oc(C(=O)N3CCC(C(N)=O)(N4CCCCC4)CC3)c(C)c2c1`, the Potency is reported as 18.4 µM (active) and the cell number change is reported as -4.2%. In the case of `O=C(NCC1CCCCC1)c1ccccc1[N+](=O)[O-]`, the “lipid storage change, negative = inhibition” value is reported as -19.7% (inactive) and the cell number change is reported as 5.77%. With `COc1ccc(/C=C2\SC(=S)N(N3CCOCC3)C2=O)c(OC)c1` the “outcome” value was “inactive” and the cell number change was 7.5%. In the case of `Cc1cccn2c(=O)c3cc(C(=O)NCCC4=CCCCC4)n(C)c3nc12`, the Potency is reported as 18.4 µM (active) and the cell number change is reported as -17.7%. With `O=C(Nc1cccc([N+](=O)[O-])c1)c1ccccc1` the “lipid storage change, negative = inhibition” value was 6.01% (inactive) and the cell number change was -11.6%. For `COCCCNC(=S)N(Cc1ccccc1)Cc1ccccc1`, the “lipid storage change, negative = inhibition” value was -3.1% (inactive) and the cell number change was -0.836%. For `OC[C@H]1O[C@@H](O[C@@H]2[C@@H](CO)O[C@@](O)(CO)[C@H]2O)[C@H](O)[C@@H](O)[C@H]1O`, the “lipid storage change, negative = inhibition” value was -21% (inactive). In the case of `CC(C(=O)Nc1cc(C(F)(F)F)ccc1N1CCOCC1)N1C(=O)C2CC=CCC2C1=O` (configuration not stated), the Potency is reported as 1.46 µM (active) and the cell number change is reported as -1.98%. For `O=C1c2ccccc2C(=O)C1c1ccccc1`, the “lipid storage change, negative = inhibition” value was 2.57% (inactive) and the cell number change was 3.81%. For `Cc1nc2nc[nH]n2c(=O)c1CCOC(=O)c1c(F)cccc1F`, the “lipid storage change, negative = inhibition” value was -26.8% (inactive) and the cell number change was -14%. For `CC(C)c1nnc(NC(=O)C2CCN(C(=O)Nc3ccc(Cl)cc3)CC2)s1`, the “lipid storage change, negative = inhibition” value was 3.85% (inactive) and the cell number change was 5.41%. For `CCC(C)OC(=O)C1=C(C)OC23OC(N)=C(C#N)C12C(=O)c1ccccc13` (configuration not stated), the “outcome” value was “inactive” and the cell number change was 2.42%.
